About 620 (0.19%) of roughly 320,000 compounds were called active. Roughly 6% stayed inconclusive and do not appear here. Rule as the data show it: active = activation above about 80%; inconclusive = between about 30% and that limit; inactive = weaker than that. The full list was thinned out, with actives kept by preference.
What follows are molecules tested against Transient receptor potential cation channel subfamily V member 1 (Homo sapiens) (UniProt Q8NER1) (assay: HTS Assay for Compounds that Act as Agonists of the Vanilloid Receptor 1). Settings: TRPV1-expressing cells, Fluo-8 calcium influx, agonist mode; at 8.33 µM; stronger effect = higher value.
Transient receptor potential cation channel subfamily V member 1 (Homo sapiens), sequence (Q8NER1 whole entry, looked up): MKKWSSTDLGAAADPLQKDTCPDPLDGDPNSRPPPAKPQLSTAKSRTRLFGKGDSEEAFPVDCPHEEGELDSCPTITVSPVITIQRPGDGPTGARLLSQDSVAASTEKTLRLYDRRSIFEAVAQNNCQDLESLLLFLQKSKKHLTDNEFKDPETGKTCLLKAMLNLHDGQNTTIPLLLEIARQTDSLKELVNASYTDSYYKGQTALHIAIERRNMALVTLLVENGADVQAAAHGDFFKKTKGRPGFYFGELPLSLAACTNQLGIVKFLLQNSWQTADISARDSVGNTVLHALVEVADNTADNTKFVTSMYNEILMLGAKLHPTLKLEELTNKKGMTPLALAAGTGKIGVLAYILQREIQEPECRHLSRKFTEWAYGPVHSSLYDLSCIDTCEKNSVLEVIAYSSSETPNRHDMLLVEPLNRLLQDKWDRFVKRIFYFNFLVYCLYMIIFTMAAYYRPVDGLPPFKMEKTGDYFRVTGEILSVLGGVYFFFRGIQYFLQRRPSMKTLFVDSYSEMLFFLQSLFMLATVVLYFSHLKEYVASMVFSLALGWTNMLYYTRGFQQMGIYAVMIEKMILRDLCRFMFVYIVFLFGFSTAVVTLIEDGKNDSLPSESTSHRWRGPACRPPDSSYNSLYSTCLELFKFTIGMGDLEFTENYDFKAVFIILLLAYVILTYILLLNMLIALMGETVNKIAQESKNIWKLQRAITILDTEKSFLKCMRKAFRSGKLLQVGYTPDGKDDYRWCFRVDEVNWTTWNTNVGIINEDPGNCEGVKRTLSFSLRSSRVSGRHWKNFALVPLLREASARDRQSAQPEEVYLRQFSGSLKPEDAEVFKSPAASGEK
Source text: The transient receptor potential ion channel, family V, number 1, (TRPV1) is one of the most important molecular transducers of painful stimuli and a potential target for analgesic drug development. Although recent clinical trials with orthosteric antagonists have not produced a successful drug because of a hyperthermia side effect and their tendency to block thermal noxious pain, this ion channel is undeniably well placed in the pain pathway, and the idea of blocking pain signals before they enter the CNS is an excellent concept and of proven efficacy when TRPV1 agonists are used. We propose a new approach involving allosteric modulation to impose an activity-dependent constraint within the context of inflammation and tissue damage that would alter the responsiveness of the channel in a way that an orthosteric vanilloid antagonist cannot achieve. We believe that the allosteric modulator approach has not been explored for this target. The main goal of this proposal is to identify additional, new, potent allosteric modulators of TRPV1 that can be used to investigate TRPV1 function. Our recent report provides evidence of proof of concept, but the compounds are just at the edge of utility in terms of potency. […] The question of whether they can be used as analgesic agents is complex, but if suitable compounds are identified then testing for analgesic properties will be conducted. NIH Chemical Genomics Center [NCGC] NIH Molecular Libraries Probe Centers Network [MLPCN] MLPCN Grant: MH089480-1A1 Assay Submitter (PI): Michael Iadarola, National Institute of Dental and Cranofacial Research
Upon TRPV1 activation in TRPV1 cells, the channel opens and extracellular cations flow through the channel into the cytosol. A calcium binding dye (Fluo-8) becomes fluorescent when bound to calcium. This dye is pre-loaded into cells and is used as a marker for calcium influx. The amount of accumulated calcium is precisely quantified using the FDSS kinetic reader and the calcium dye. For the HTS assay, freshly prepared cells are plated at a density of 2000/well in 3 ul medium in 1536-well plates and cultured overnight at 35.5C. Cells will be loaded with 1 ul of the homogeneous calcium dye (ABD Bioquest) at room temperature for 40 to 90 minutes. Plates will be loaded into the FDSS kinetic reader and a 1 sec / cycle for 10 second baseline signal will be measured. Compound library will then be added with a pintool at 23 nl and measured kinetically for 3 minutes. This portion of the read is considered the agonist portion of the screen. Following the 3 minutes of incubation, an on board pipettor will deliver 1 ul of capsaicin for a final concentration equal to the EC20. Signal will be measured kinetically for an additional 2 minutes. This portion of the read is considered the allosteric enhancer portion of the screen. The FDSS reader has a standard filter set capable of measuring calcium bound Fluo-8 (ex=480 and em=520 nm).
Also: 0% is about no effect.

| Structure (SMILES) | activation |
| --- | --- |
| O=C(NCCc1ccc(F)cc1)c1ccc(S(=O)(=O)N2CCCCC2)cc1 | 28.8% (inactive) |
| Cc1ncoc1C(=O)NCCC(c1ccccc1)c1ccccc1 | 98.7% (active) |
| C=CCOc1ccc(/C=C/C(=O)OCC(=O)NC(C)c2ccc(F)cc2)cc1 (centres undefined) | 0.454% (inactive) |
| CC1CCc2sc(C(=O)NCC(c3ccco3)N3CCCCC3)cc2C1 (centres undefined) | 26.2% (inactive) |
| CCOC(=O)[C@H]1[C@H]2COc3ccc(OC)cc3[C@@H]2N2C(=O)c3ccc(F)cc3NC(=O)[C@@]12C | 88.1% (active) |
| COc1ccc(S(=O)(=O)N2CCOCC2)cc1NC(=O)CSc1cc(C)ccc1C | 18.3% (inactive) |
| Cc1ccc(S(=O)(=O)NCCC(c2ccccc2)c2ccccc2)cc1C(=O)O | -2.84% (inactive) |
| Cc1ccc(C(CC(=O)O)NC(=O)c2ccc(S(=O)(=O)N3CCCC3)cc2)cc1 (centres undefined) | -0.421% (inactive) |
| Cc1cccc(C(=O)Nc2ccc3c(c2)C(=O)N(CC(C)C)C3=O)c1 | 80.9% (active) |
| CCc1nc(C)ccc1OCC(=O)N(CC)CC | 2.63% (inactive) |
| CC(=O)c1ccc(-c2ccc(Cn3c(C)nc4cc(N)c(C)nc43)cc2)cc1 | 4.86% (inactive) |
| CCN1C(=O)C(=O)N(CC(=O)Nc2cc(C)ccc2C)C1=O | -7.91% (inactive) |
| O=C(COC(=O)CCCN1C(=O)c2cccc3cccc(c23)C1=O)NC1CCS(=O)(=O)C1 (centres undefined) | -0.543% (inactive) |
| Cc1ccc(C(=O)OCC(=O)Nc2ccc(Cl)cn2)cc1S(=O)(=O)N1CCOCC1 | 7.43% (inactive) |
| CCCCn1c(N)c(N(CCC(C)C)C(=O)COC(=O)c2cccnc2OCC)c(=O)[nH]c1=O | 1.64% (inactive) |
| O=C(/C=C\c1cn(-c2ccccc2)nc1-c1cccs1)N1CCOCC1 | 96.6% (active) |
| COc1cc(C(=O)OCC(=O)NC23CC4CC(CC(C4)C2)C3)cc(OC)c1OC | 21.9% (inactive) |
| Cc1csc(=O)n1CCC(=O)OCC(=O)NNC(=O)c1ccc(Br)cc1 | 2.91% (inactive) |
| CN(C)CCOc1ccc(Cl)cc1C(C)(C)C | 10.6% (inactive) |
| COc1ccc(C2=NN(C(=O)CSc3nnnn3C)C(c3ccco3)C2)cc1 (centres undefined) | -0.899% (inactive) |
| CCOC(=O)[C@@H]1[C@H]2COc3cc(OC)ccc3[C@H]2N2C(=O)N(c3ccc(F)cc3)C(=O)[C@]12C | -1.09% (inactive) |
| O=C1NCCn2nc3ccccc3c21 | -1.33% (inactive) |
| COc1ccc(C)cc1NC(=O)CN1c2cccc3cccc(c23)S1(=O)=O | -0.498% (inactive) |

| Structure (SMILES) | activation |
| --- | --- |
| Cc1ccc(C(=O)CN2C(=O)NC3(CCOc4ccccc43)C2=O)s1 (centres undefined) | -5.77% (inactive) |
| COc1ccc(S(=O)(=O)N2CCOCC2)cc1NC(=O)c1ccc(OCC(C)C)c(OC)c1 | 3.95% (inactive) |
| COc1ccc(CNC(=O)COc2ccccc2C(=O)c2cnn(-c3ccccc3)c2)cc1OC | 11.4% (inactive) |
| COc1cc(C(=O)NCC(c2ccco2)N2CCCC2)ccc1OCc1ccccc1 (centres undefined) | 3.05% (inactive) |
| Cc1nc(-c2ccc(F)cc2)c(CC(=O)N(C)CC(=O)Nc2c(C)cccc2C)s1 | -1.54% (inactive) |
| S=C(NNC(=S)NC1CC2CCC1C2)NC1CC2C=CC1C2 (centres undefined) | 3.31% (inactive) |
| O=C(Nc1ccc(F)cc1)c1cc2c(s1)CCCC2 | 87.7% (active) |
| CCN(c1ccccc1)S(=O)(=O)c1cccc(C(=O)NCc2ccccc2CN2CCOCC2)c1 | 10.7% (inactive) |
| CCCCN(C(=O)c1ccc2ccccc2c1)c1c(N)n(CCCC)c(=O)[nH]c1=O | -2.14% (inactive) |
| O=S(=O)(Nc1cccc2cccnc12)c1cccc2cccnc12 | 3.75% (inactive) |
| CCN(CC(=O)Nc1ccc(OC)cc1)C(=O)CSCc1ccc(C)cc1 | 12.3% (inactive) |
| Cc1cccc(C(=O)Nc2ccc(CC(=O)O)cc2)c1 | 1.02% (inactive) |
| Cc1ccccc1S(=O)(=O)N1[C@@H](c2cccc(Cl)c2)C(C(=O)O)=CC[C@H]1c1ccc(Cl)cc1 | -4.35% (inactive) |
| COc1ccc(-c2csc(Cc3nc(O)cs3)n2)cc1 | 4.2% (inactive) |
| CC(C)(C)C(=O)CSc1ccc(S(=O)(=O)N2CCCC2)cn1 | 0.185% (inactive) |
| CC(C)N(Cc1nnc(-c2ccccc2Br)o1)C(=O)c1cc(Cl)nc2ccccc12 | 9.24% (inactive) |
| O=C1C=C(c2cccc(Cl)c2O)C[C@@H](c2ccc(F)cc2)C1 | 15.9% (inactive) |
| O=C(NC1CC1)c1ccc(-c2ccccc2)cc1 | 83% (active) |
| O=C(NCc1ccccc1CN1CCCC1)c1cccc(S(=O)(=O)Nc2ccc(F)cc2)c1 | 2.73% (inactive) |
| Cc1ccc(C(=O)NCC(c2cccs2)N(C)C)cc1S(=O)(=O)N1CCOCC1 (centres undefined) | 10.3% (inactive) |
| CC(NC(=O)COC(=O)c1cc(=O)[nH]c2ccccc12)c1ccccc1 (centres undefined) | 3.95% (inactive) |
| COc1cccc(N2CCN(CC(=O)Nc3ccnn3C3CCCC3)CC2)c1 | 1.23% (inactive) |
| COc1ccc(OC)c(/C=C/C(=O)c2ccc3c(c2)OCO3)c1 | 25.2% (inactive) |

| Structure (SMILES) | activation |
| --- | --- |
| CC(C)(C)NC(=O)NCc1ccco1 | 4.24% (inactive) |
| N#Cc1cccc(NC(=O)C2CCCN(C(=O)c3ccc(Cl)cc3)C2)c1 (centres undefined) | 11.9% (inactive) |
| O=C(COc1ccccc1Cl)N1N=C(c2cccs2)CC1c1ccco1 (centres undefined) | 17.2% (inactive) |
| O=C(O)/C=C/c1cn(Cc2ccccc2)nc1-c1cccs1 | 2.25% (inactive) |
| Cc1cccn2c(=O)c3cc(C(=O)NCCN4CCOCC4)c(=N)n(Cc4cccnc4)c3nc12 | 22.9% (inactive) |
| CCOC(=O)CSc1nc(N2CCOCC2)c2c(c1C#N)CC(C(C)C)OC2 (centres undefined) | 17.3% (inactive) |
| Cc1ccc(C2=NN(C)c3nc4ccccc4n3C2)cc1 | 84.2% (active) |
| N#Cc1nc(-c2cccc3ccccc23)oc1N | -1.65% (inactive) |
| COc1ccc(S(=O)(=O)N2CCOCC2)cc1NC(=O)Cc1coc2cc(C)ccc12 | -0.0282% (inactive) |
| CCOC(=O)[C@@H]1[C@H]2COc3cc(OC)ccc3[C@@H]2N2C(=O)N(c3cccc(C)c3)C(=O)[C@@]12C | 2.6% (inactive) |
| CCOc1cc(/C=C/C(=O)OCC(=O)NCCN2C(=O)CSC2=O)ccc1OCC(C)C | 3.05% (inactive) |
| CC1CCCCC1NC(=O)NC(=O)COC(=O)C1=NN(c2ccccc2)C(=O)CC1 (centres undefined) | 0.278% (inactive) |
| CCOC(=O)c1ccccc1NC(=O)COC(=O)C(Cc1c[nH]c2ccccc12)NC(C)=O (centres undefined) | 17.5% (inactive) |
| Cc1csc(NC(=O)C2CCN(S(=O)(=O)c3ccccc3)CC2)n1 | 0.443% (inactive) |
| CCc1noc(C)c1C(=O)Nc1nc2ccc(OC)cc2s1 | 8.32% (inactive) |
| Cc1cnc(NC(=O)c2ccc(Cl)nc2)s1 | 1.7% (inactive) |
| CCOc1cc(NC(=O)Nc2ccccc2)c(OCC)cc1NC(=O)CC | 3.84% (inactive) |
| CN(C(=O)CSc1nnc(-c2ccc3c(c2)OCO3)o1)C1CCS(=O)(=O)C1 (centres undefined) | 1.32% (inactive) |
| COc1ccc(NS(=O)(=O)c2cc(NC(=O)COc3ccccc3F)ccc2OC)cc1 | 0.255% (inactive) |
| COc1ccccc1Nc1nnc(SC(C)C(=O)NC2CC2)s1 (centres undefined) | 0.405% (inactive) |
| CC(C(=O)Nc1ccc(S(=O)(=O)N2CCCC2)cc1)N(C)Cc1ccc(F)cc1 (centres undefined) | 17.2% (inactive) |
| O=C(Nc1cc(-c2ccccc2)nn1-c1ccccc1F)c1ccc([N+](=O)[O-])cc1 | -1.91% (inactive) |
| O=C(NC1CCCC1)c1cc(-c2ccccc2)on1 | 22.2% (inactive) |

| Structure (SMILES) | activation |
| --- | --- |
| OCC[C@H]1C[C@H](O)[C@@H](O)[C@]2(Cc3ccccc3CO2)O1 | 1.78% (inactive) |
| CC(C)(C)c1ccc(C(=O)NCCC(=O)NCc2ccco2)cc1 | 25% (inactive) |
| CCCCc1ccc(NS(=O)(=O)c2cccc(C(=O)N3CCCN(C)CC3)c2)cc1 | -2.57% (inactive) |
| CCN(CC)S(=O)(=O)c1ccc(N2CCOCC2)c(NC(=O)C(C)Oc2ccc(F)cc2)c1 (centres undefined) | 25.5% (inactive) |
| Cc1ccc2nc(-c3ccccn3)cc(C(=O)Nc3ccc4c(c3)OCO4)c2c1 | 90.2% (active) |
| O=C(CNS(=O)(=O)c1ccc2c(c1)OCCCO2)N1CCN(c2ccc(F)cc2)CC1 | -2.51% (inactive) |
| COc1cc(OC)c(N2CC(C(=O)Nc3cc(Cl)ccc3N3CCOCC3)CC2=O)cc1Cl (centres undefined) | 1.31% (inactive) |
| O=C1NCC(=O)N(Cc2ccccc2)/C1=C/c1ccccc1 | 6.12% (inactive) |
| CCN(CC(=O)Nc1ccccc1OC)C(=O)CC1CC2CCC1C2 (centres undefined) | 23.5% (inactive) |
| C[C@H](NC(=O)c1[nH]cnc1C(=O)Nc1nccs1)c1ccccc1 | 3.08% (inactive) |
| COc1ccc(NC(=O)Cn2cc(C(=O)c3ccncc3)c(=O)c3cc(C)ccc32)cc1Cl | 3.63% (inactive) |
| CC(=O)c1ccc(OCCCC(=O)Nc2ccc(C)c(S(=O)(=O)N3CCOCC3)c2)cc1 | 5.88% (inactive) |
| NC(=O)NCCCC(=O)O | 5.36% (inactive) |
| CCCN(CC(=O)Nc1ccccc1C)C(=O)c1ccc2[nH]c3c(c2c1)CC(C)CC3 (centres undefined) | 3.39% (inactive) |
| Cc1cc(C(=O)COc2ccc(Br)cc2F)c(C)n1C1CC1 | 20.7% (inactive) |
| Cc1cccn2c(=O)c3cc(C(=O)NCC4CCCO4)c(=N)n(Cc4ccc(F)cc4)c3nc12 (centres undefined) | 84.1% (active) |
| O=C(CCc1ccccc1Cl)Nc1ccc(S(=O)(=O)Nc2nccs2)cc1 | -1.57% (inactive) |
| Cc1onc(C(=O)NN)c1-c1csc(COc2ccccc2)n1 | 2.64% (inactive) |
| CC(C)(C)C(=O)OCc1nc(-c2ccc(O)c(O)c2)cs1 | 91.2% (active) |
| O=C(CN1CCc2ccccc2C1)Nc1cccc(S(=O)(=O)N2CCOCC2)c1 | 13.1% (inactive) |

— PubChem BioAssay AID540275 (National Center for Advancing Translational Sciences (NCATS), 2011)
